Compound activity (PubChem)
Compounds with a hit are over-represented: about 9% of the library has one in this group of screens.
HPGD block: blocks human HPGD enzyme activity; purified HPGD, NADH fluorescence kinetic, PGE2 substrate; P15428; actives 4.3% (n = 150,000); Potency, µM, for inactives: at the top dose activity change, negative = inhibition, usual class: inhibitors; active = well fitted inhibition curve with a large enough effect, not every such curve was filed as active; inconclusive = small, poorly fitted or top-dose-only effect, or another doubt; inactive = no such curve, though single readings can be large or run the other way; note: % is set by controls: 0 for no effect and ±100 for the full control effect
Target sequence (P15428 whole entry, looked up): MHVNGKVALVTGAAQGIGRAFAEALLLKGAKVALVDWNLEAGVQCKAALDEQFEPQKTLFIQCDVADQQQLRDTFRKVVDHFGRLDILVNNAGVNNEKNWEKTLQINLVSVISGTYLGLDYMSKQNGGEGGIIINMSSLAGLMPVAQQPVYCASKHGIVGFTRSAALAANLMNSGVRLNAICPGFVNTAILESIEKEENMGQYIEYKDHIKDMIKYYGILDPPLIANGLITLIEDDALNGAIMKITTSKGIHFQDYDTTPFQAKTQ
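20 nM HPGD preincubated 15 min at room temperature with compound in 50 mM Tris-HCl pH 8, 0.01% Tween 20. Started with 1 mM NAD+ and 30 uM prostaglandin E2; NADH fluorescence (360/450 nm) read 5 times over 30-s intervals, last minus first.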
Luc counter: counter-screen: inhibitors of Kinase-Glo firefly luciferase | AID 1379 | Kinase-Glo luciferase, ATP luminescence, 8 min | Q27757 | actives 0.28% (n = 200,000) | Potency, µM (titrated, usually from 38.3 µM), without a hit: top-dose activity change, negative = inhibition, actives largely listed as inhibitors; note: % is set by controls: 0 for no effect and ±100 for the full control effect; nearly all actives have a fitted effect of over 60% in size
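Compound is pinned into ATP-containing buffer (10 uM ATP, imidazole pH 7.2, 7 mM MgCl2). Kinase-Glo luciferase reagent is then added. Light output is recorded following an 8-min room-temperature incubation.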
HTT cytoprotect: protects HTT-Q103 PC12 cells, measured by ATP | PC12 HTT-Q103 induced, cytoprotection, ATP luminescence, 40 h | Potency, µM (doses to about 56.4 µM), without a hit: cytoprotection (ATP increase), actives largely listed as activators | actives 0.14% (n = 230,000) | AID 1471; note: % of control where 0% means no effect; nearly all actives have a fitted effect of over 45% in size
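Compounds were screened for protection of PC12 cells against cell death after tebufenozide induction (100 nM final) of mutant Huntingtin exon 1 (Q103) fused to GFP.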
HttQ103 aggreg: mutant huntingtin aggregation inhibition. PC12 HttQ103-GFP aggregates, Acumen cytometry, 40 h. Potency, µM (doses to about 46.1 µM), for inactives: at the highest dose activity change, negative = inhibition, most hits filed as inhibitors. actives 1.1% (n = 220,000); note: % is set by controls: 0 for no effect and ±100 for the full control effect; nearly all actives have a fitted effect of over 60% in size
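Aggregates are detected as GFP objects 1–25 µm with signal 6 STDEV over background in lysates of induced PC12 cells. These carry Huntingtin exon 1 with 103 glutamines fused to GFP under an ecdysone promoter; compounds titrated.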
Lamin A splicing: changes lamin A minigene splicing in HeLa cells. HeLa LMNA splicing GFP/RFP minigene ratio, 48 h. Potency, µM (highest dose often 46.1 µM), without a hit: at the top dose ratio change, negative = inhibition, usual class: inhibitors. actives 0.01% (n = 200,000). AID 1487; active = well fitted inhibition curve with a large enough effect in the signal ratio, with a control signal flat, not every such curve was filed as active; inconclusive = small, poorly fitted or top-dose-only effect, or effect the other way, or a change in a side signal; the % refers to the signal ratio; note: % is set by controls: 0 for no effect and ±100 for the full control effect
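Read-out is the ratio of GFP to DsRed2 object intensity, acquired by 488 nm laser-scanning cytometry on HeLa lamin A-EGFP minigene reporter cells. Compound incubation 48 hrs at 37 °C in Opti-MEM with 2% FBS; DMSO 0.5% final.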
ALDH1A1 block: blocks purified human ALDH1A1 activity. Purified ALDH1A1, NADH fluorescence, propionaldehyde substrate. AID 1030. actives 7.3% (n = 220,000). Potency, µM (series often up to 75.3 µM), inactives show at the top dose activity, negative = inhibition, most hits filed as inhibitors; active = well fitted inhibition curve with a large enough effect, not every such curve was filed as active; inconclusive = small, poorly fitted or top-dose-only effect, or another doubt; inactive = no such curve, though single readings can be large or run the other way;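 note: plate controls were no enzyme wells and a reference inhibitor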
Target sequence (P00352 whole entry, looked up): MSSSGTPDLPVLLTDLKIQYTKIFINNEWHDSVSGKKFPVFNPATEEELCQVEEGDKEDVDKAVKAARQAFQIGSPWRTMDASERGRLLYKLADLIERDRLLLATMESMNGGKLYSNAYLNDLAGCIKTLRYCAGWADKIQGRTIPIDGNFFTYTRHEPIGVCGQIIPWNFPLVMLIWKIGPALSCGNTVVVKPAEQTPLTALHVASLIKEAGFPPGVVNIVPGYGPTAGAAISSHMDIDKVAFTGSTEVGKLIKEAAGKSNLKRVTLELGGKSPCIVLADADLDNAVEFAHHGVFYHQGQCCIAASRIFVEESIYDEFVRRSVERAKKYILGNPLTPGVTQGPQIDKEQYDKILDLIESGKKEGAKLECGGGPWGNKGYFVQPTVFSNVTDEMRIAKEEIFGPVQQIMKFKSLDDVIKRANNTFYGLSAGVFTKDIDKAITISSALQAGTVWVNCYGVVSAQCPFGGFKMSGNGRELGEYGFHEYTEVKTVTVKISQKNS
* hit, by the source's call; ? = inconclusive; . = no result shown; [ ] = another dose, or the depositor's remark. Unless noted, calls come from the whole dose curve; as a rule, active = well fitted curve in the direction sought with a large enough effect; inconclusive = small, poorly fitted or top-dose-only effect, or another doubt; inactive = no such curve, though single readings can be large; an effect the other way counts as inactive or inconclusive. Potency is the fitted concentration of half-maximal effect.

SMILES	HPGD block	Luc counter	HTT cytoprotect	HttQ103 aggreg	Lamin A splicing	ALDH1A1 block
O=C(COc1ccc(Cl)cc1)NCc1nnc(SCC(=O)Nc2ccccc2)o1	-19.7%	1.2%	-21.0%	6.7%	10.1%	?
CCOC(=O)N1CCN(S(=O)(=O)c2ccc3[nH]c(=O)oc3c2)CC1	.	.	-9.6%[10 µM]	-4.9%[9.22 µM]	.	.
COc1cc(/C=C/C(=O)OCC(=O)NCc2ccco2)ccc1OCC#N	.	0.2%	-43.3%	10.1%	.	?
O=C(COCc1cc(-c2cccs2)on1)Nc1cc(C(F)(F)F)ccc1Cl	.	.	.	.	15.2%[46 µM]	.
CCOC(=O)CC(=O)CSc1nc2sc(C)cc2c(=O)n1Cc1ccco1	28.2µM*	2.6%	-7.2%	11.5%	5.5%	0.562µM*
COc1cc(C(=O)NC2CCN(Cc3nnnn3Cc3cccs3)CC2)cc(OC)c1OC	-7.5%	1.6%	3.0%[10 µM]	6.1%	-4.8%	8.91µM*
COc1ccc(C(=O)NCc2ccc(-n3cccc3)cc2)cc1OC	.	1.9%	-13.3%[10 µM]	19.1%	.	?
Clc1ccccc1-c1nc(/C=N/N2CCOCC2)c2ccccn12	.	-2.2%	-23.0%	10.9%	-14.1%[46 µM]	39.8µM*
COc1cc(/C=N/OCC(=O)Nc2ccc(OC(F)F)cc2)ccc1OCc1ccccc1	-13.6%	-1.3%	-6.3%[10 µM]	-10.6%	?	-2.1%
CCOC(=O)c1ccc(NC(=O)Cn2nnc(-c3ccccc3F)n2)cc1	-9.2%	1.7%	.	-3.7%	?	5.0%
O=C(NCC(O)COc1ccc([N+](=O)[O-])cc1)Nc1ccccc1 (centres undefined)	.	.	-3.6%[10 µM]	3.2%[9.22 µM]	.	20µM*
S=C(Nc1ccc(Cl)cc1Cl)Nn1cnnc1	7.94µM*	1.8%	13.8%[10 µM]	6.3%	-11.0%	4.5%
CCOC(=O)c1sc(NC(=O)CC)nc1C	.	-3.1%	-6.3%	0.5%	0.1%[9.22 µM]	2.5%
Cc1ccc(CSCC(Nc2ccc(C(=O)O)cc2[N+](=O)[O-])C(=O)O)cc1 (centres undefined)	-10.1%	-2.8%	19.4%	9.8%	6.3%	?
O=C(NC(=S)Nc1ccc(F)cc1)c1ccc2c(c1)OCCO2	.	-4.2%	-0.6%[10 µM]	-21.6%	.	12.6µM*
CC(C)C1CC(CCNCc2ccc(N(C)C)cc2)(c2ccccc2)CCO1 (centres undefined)	.	.	5.5%[10 µM]	6.5%	-16.2%	20µM*
O=C(c1ccco1)N1CCN(c2cc(=O)n(C3CCCCC3)c(=O)[nH]2)CC1	-1.5%	-1.4%	-18.4%	0.1%	-1.2%	-14.9%
COc1cc(/C=N/n2c(C)n[nH]c2=S)ccc1OCc1ccc(F)cc1	2.82µM*	-1.4%	-12.8%[10 µM]	20.1%	13.3%	?
C=CCn1cc(/C=N/N2C(=O)C3C4C=CC(C4)C3C2=O)c2ccccc21 (centres undefined)	.	-1.4%	-51.8%	17.0%	10.7%[46 µM]	25.1µM*
COc1cccc(-c2nc(-c3ccc4c(c3)NC(=O)CO4)cs2)c1	.	-0.9%	-37.2%	20.3%	.	20µM*
CC(=O)Nc1ccc(S(=O)(=O)NCC2CCC(C(=O)NC3CCCCCC3)CC2)cc1 (centres undefined)	-18.1%	3.3%	.	-22.5%	?	11.2%
CC(C)(C)C(=O)Nc1ccc(Sc2ccc([N+](=O)[O-])cc2)cc1	8.91µM*	2.5%	0.3%[10 µM]	?	-16.7%	4.5%
O=C(NC(=S)NNC(=O)c1cnccn1)c1ccc(F)cc1	.	5.4%	-141.9%	-15.0%	.	28.2µM*
O=C(c1ccccc1)N1CCN(c2ccc([N+](=O)[O-])c(NCC3CCCO3)c2)CC1 (centres undefined)	.	3.1%	-55.8%	2.4%[9.22 µM]	?	12.6µM*
Cn1cccc1/C=C1\SC(=S)N(CC(=O)O)C1=O	28.2µM*	-2.8%	23.2%[10 µM]	-5.2%	2.5%	-5.2%
SMILES	HPGD block	Luc counter	HTT cytoprotect	HttQ103 aggreg	Lamin A splicing	ALDH1A1 block
CCn1c(SCC(=O)c2ccccc2)nnc1-c1cnccn1	17.8µM*	-2.3%	4.6%	-10.7%	12.3%	-7.9%
CCC(=O)NC(=S)Nc1ccc(NC(=O)c2ccc([N+](=O)[O-])cc2)cc1	-16.4%	3.9%	.	17.4%	?	?
CC/C(=N\NC(=O)c1ccc(-c2ccccc2)cc1)C12CC3CC(CC(C3)C1)C2	-24.6%	16.9%	5.7%	-12.3%	2.1%	12.6µM*
C=C[C@@]1(C)CC(=O)[C@@]2(O)[C@@]3(C)[C@@H](O)CCC(C)(C)[C@@H]3[C@H](OC(=O)CCN(C)C)[C@H](OC(C)=O)[C@@]2(C)O1	-11.8%	-1.3%	39.8µM*	.	.	?
Cc1oc(-c2ccc3c(c2)OCCO3)cc1C(=O)O	?	12.6µM*	-80.0%	-17.9%	7.7%	?
COc1ccc(CN(C(=O)c2ccco2)c2ccc(Br)cc2)cc1OC	-6.8%	11.6%	11.9%	-31.1%	?	1.3%
O=C1CCCN1c1ccc(S(=O)(=O)Oc2ccc(Cl)cc2)cc1[N+](=O)[O-]	7.94µM*	-1.2%	-60.5%	9.1%	-0.4%	-11.9%
O=C(COC(=O)C1(c2ccccc2F)CCCC1)NCc1ccc2c(c1)OCO2	-15.2%	2.5%	-15.0%[1.9 µM]	11.6%	?	-10.6%
Cc1ccc(/C=N/NC(=O)CC(=O)NCc2cccnc2)cc1	-1.2%	0.0%	-11.0%[10 µM]	-12.4%	3.1%	-2.7%
O=C(CSc1nnc(-c2ccccc2)o1)NC1CCCCC1	-7.7%	-0.1%	-10.9%[0.074 µM]	-8.7%	6.0%	0.9%
O=C(Nc1ccc(Cl)cc1)N1CCCC1	-0.7%	-2.9%	1.8%	3.2%	0.2%	11.6%
CCCn1c(=O)c(F)cn(Cc2ccc(OC)c([N+](=O)[O-])c2)c1=O	-6.2%	-4.1%	-12.2%	-0.1%	2.3%	-4.1%
O=C1C2C3C=CC(CC3)C2C(=O)N1/N=C/c1ccc(O)cc1 (centres undefined)	28.2µM*	-4.6%	-56.2%	0.0%	7.5%	?
CCCCCNC(=O)c1ccc2c(=O)[nH]c3c(C(=O)NCC4CCCO4)sc(=S)n3c2c1 (centres undefined)	11.2µM*	-3.1%	0.1%	-19.5%	-0.6%	?
S=c1[nH]nc(-c2ccc3ccccc3n2)n1-c1ccc(Cl)cc1	10µM*	0.1%	1.5%[10 µM]	-5.4%	-3.8%	?
O=C1c2ccccc2-c2n[nH]c(=O)c3ccc(N4CCCCC4)c1c23	.	-3.6%	-132.6%	20µM*	-29.8%[46 µM]	-14.7%
CC1CC(C)CN(CC(=O)NC(c2ccccc2)c2ccccc2)C1 (centres undefined)	.	-4.8%	15.0%[10 µM]	18.9%[9.22 µM]	.	11.2µM*
O=c1[nH]c(-c2ccc(O)cc2)nc2scc(-c3cccs3)c12	.	.	-18.2%[10 µM]	2.4%[9.22 µM]	5.3%[46 µM]	?
COC(=O)/C(=C/c1cn(C)c2ccccc12)[N+](=O)[O-]	3.55µM*	1.8%	-7.0%[10 µM]	-1.2%	-10.9%	1.78µM*
